Rows were chosen to be rich in hits. Some 7.3% of all compounds tested hit in one or more screens of this group.
FLuc modulator – qHTS profiling assay for firefly luciferase inhibitor/activator using purifed enzyme and Km concentrations of substrates (counterscreen for miR-21 project); Luciferin 4-monooxygenase (Photinus pyralis), P08659; purified FLuc, Km substrates, luminescence inhibition; Potency, µM (series often up to 57.5 µM), for inactives: at the highest dose activity change, negative = inhibition, usual class: inhibitors; actives 6.9% (n = 360,000); AID 588342, 2011;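 further: plate controls were vehicle for no effect and reference inhibitor for full effect; nearly all actives have a fitted effect of over 55% in size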
Target sequence (P08659 whole entry, looked up): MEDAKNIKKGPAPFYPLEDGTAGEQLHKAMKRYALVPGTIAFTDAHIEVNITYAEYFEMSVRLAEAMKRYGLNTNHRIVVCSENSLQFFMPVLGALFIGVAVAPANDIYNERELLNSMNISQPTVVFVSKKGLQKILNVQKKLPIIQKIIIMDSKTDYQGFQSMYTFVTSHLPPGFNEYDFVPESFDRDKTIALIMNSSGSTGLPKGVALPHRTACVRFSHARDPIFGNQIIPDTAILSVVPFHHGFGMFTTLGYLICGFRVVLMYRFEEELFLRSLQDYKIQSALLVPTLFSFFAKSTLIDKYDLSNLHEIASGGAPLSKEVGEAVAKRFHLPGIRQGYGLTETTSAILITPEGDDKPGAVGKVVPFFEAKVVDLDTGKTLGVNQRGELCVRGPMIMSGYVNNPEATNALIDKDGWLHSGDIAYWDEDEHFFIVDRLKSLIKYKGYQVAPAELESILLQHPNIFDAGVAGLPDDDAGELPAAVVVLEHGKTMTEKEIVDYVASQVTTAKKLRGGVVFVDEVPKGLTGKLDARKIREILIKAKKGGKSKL
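Purified P. pyralis luciferase (10nM final) with 10uM D-luciferin and 10uM ATP (Km levels) in 50mM Tris acetate pH 7.5, 10mM Mg acetate, 0.01% Tween-20, 0.05% BSA; qHTS 6-point titration, ~60 µM downward; luminescence read.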
NPC1 prom act – qHTS Assay for NPC1 Promoter Activators; Potency, µM (titrated, usually from 9.22 µM), without a hit: at the highest dose activation, most hits filed as activators; actives 2.4% (n = 320,000); Huh7 NPC1 promoter luciferase reporter, 24 h; AID 485313, 2010; further: % of control where 0% means no effect; nearly all actives have a fitted effect of over 60% in size
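In 1536-well qHTS, Huh7 cells harboring an NPC1 promoter–luciferase construct received compound for 24 h; activation was quantified by luminescence following luciferase reagent addition.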
SMN2 splice up – qHTS Assay for Enhancers of SMN2 Splice Variant Expression; Potency, µM (highest dose often 46.1 µM), for inactives: top-dose activity change, positive = activation, hits mostly activators; HEK293 SMN2-luciferase splicing reporter, luminescence, 30-36 h; actives 2.8% (n = 210,000); AID 1458, 2008; further: % of control where 0% means no effect; nearly all actives have a fitted effect of over 55% in size
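HEK293 cells carry an SMN2 minigene-luciferase reporter in which exon 7 inclusion puts luciferase in frame. Cells were seeded at 2000 cells/well, attached for 10-12 hours, then exposed to compounds for 30-36 hours at 37C before ONE-Glo luminescence.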
Rab9 promoter act – qHTS Assay for Rab9 Promoter Activators; Huh7 Rab9 promoter-luciferase reporter, luminescence, 24 h; Potency, µM (highest dose often 9.22 µM), for the others: at the top dose activation, negative = inhibition, hits mostly activators; actives 2.8% (n = 320,000); AID 485297, 2010; further: % of control where 0% means no effect; nearly all actives have a fitted effect of over 60% in size
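Using Huh7 cells stably transfected with Rab9 promoter–luciferase, compounds were incubated 24 h at 37 °C, 5% CO2; luciferase luminescence was read 10 min after reagent addition.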
KinaseGlo FLuc – Counterscreen for Luciferase (Kinase-Glo TM) Inhibition. Potency, µM (doses to about 38.3 µM), for the others: at the highest dose activity change, negative = inhibition, actives largely listed as inhibitors. actives 0.28% (n = 200,000). Kinase-Glo luciferase, ATP luminescence, 8 min; further: on the % scale 0 is the no-effect control and ±100 the full control effect; nearly all actives have a fitted effect of over 60% in size
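Luminescence was the read-out, taken after 8-minute incubation at ambient temperature. Luciferase turned over luciferin with 10 uM ATP in imidazole pH 7.2 buffer containing KCl, MgCl2, Tween 20 and BSA.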
An asterisk follows results filed as active; [ ] = another dose, or the depositor's remark. The call rests on the fitted dose curve; in most records, active means well fitted curve in the direction sought with a large enough effect; inconclusive means small, poorly fitted or top-dose-only effect, or another doubt; inactive means no such curve, though single readings can be large; an effect the other way counts as inactive or inconclusive. Potency means the concentration at half of the fitted maximal effect.

Results for Cc1ccc(NC(=O)COc2ccc3c(c2)CCC3)nc1 ?
FLuc modulator: 9.5µM*; NPC1 prom act: inconclusive; Rab9 promoter act: inconclusive

How did Cc1ccc(C(=O)Nc2nnc(-c3ccco3)o2)cc1 do in these assays?
FLuc modulator: 13µM*; NPC1 prom act: 3.5µM*; SMN2 splice up: 13µM*; Rab9 promoter act: 4µM*; KinaseGlo FLuc: -5%

How did O=C(Nc1ccc(F)cc1F)c1cc(CN2CCOCC2)on1 do in these assays?
FLuc modulator: 2%

What do the screens show for `CC1=C(C(N)=O)C(c2ccc(C(C)C)cc2)n2nc(SCc3ccccc3)nc2N1` (centres undefined)?
FLuc modulator: -2%; SMN2 splice up: 0%

Results for O=C(c1ccc2c(=O)n3c(nc2c1)CCCCC3)N1CCCCC1 ?
FLuc modulator: 2%; NPC1 prom act: -3%; Rab9 promoter act: -5%

Results for Cc1ccc(C)c(CSc2nc3ncccc3[nH]2)c1 ?
FLuc modulator: -17%

How did O=C(CCl)Nc1ccc(N=Nc2ccccc2)cc1 do in these assays?
FLuc modulator: 6µM*; NPC1 prom act: 21%; SMN2 splice up: -26%; Rab9 promoter act: 27%; KinaseGlo FLuc: -1%

What do the screens show for `C(=C\c1nnc2c3ccccc3ncn12)/c1ccccc1`?
FLuc modulator: 1.7µM*; NPC1 prom act: 4.5µM*; SMN2 splice up: 14µM*; Rab9 promoter act: 3.2µM*; KinaseGlo FLuc: -4%

What do the screens show for `N/C(=N\OC(=O)c1cccc(Cn2cc(C(F)(F)F)ccc2=O)c1)c1ccccc1`?
FLuc modulator: inconclusive; NPC1 prom act: 2%; Rab9 promoter act: -3%

What do the screens show for `Cc1ccc(-c2nc(-c3ccccc3)no2)c(Cl)c1`?
FLuc modulator: 0.085µM*; NPC1 prom act: 2.8µM*; SMN2 splice up: -30%; Rab9 promoter act: 4µM*; KinaseGlo FLuc: inconclusive

What do the screens show for `CC(C)=C[C@H]1[C@@H](COC(=O)c2ccccc2Cl)C1(C)C`?
SMN2 splice up: -7%[9.22 µM]; KinaseGlo FLuc: -1%[7.66 µM]

Results for CCC(=O)Nc1ccc(C2C(=O)c3ccccc3C2=O)cc1 ?
FLuc modulator: 1.3µM*; NPC1 prom act: 0.79µM*; Rab9 promoter act: inconclusive

Results for c1ccc(COc2ccc(Oc3nc(N4CCCCC4)nc(N4CCOCC4)n3)nn2)cc1 ?
FLuc modulator: 1%; NPC1 prom act: -3%; SMN2 splice up: 22µM*; Rab9 promoter act: -8%; KinaseGlo FLuc: 2%

Results for COc1cc(/C=C(\C#N)C(=O)c2c[nH]c3ccccc23)cc(OC)c1O ?
FLuc modulator: 15µM*; NPC1 prom act: 0%; SMN2 splice up: -46%; Rab9 promoter act: -4%; KinaseGlo FLuc: -1%

How did Clc1cccc(Cl)c1/C=C/c1ccn[nH]1 do in these assays?
FLuc modulator: 17µM*; NPC1 prom act: -21%; Rab9 promoter act: 8%

What do the screens show for `Cc1ccc(N=Nc2c(C)[nH][nH]c2=O)c(C)c1`?
FLuc modulator: 7.6µM*; NPC1 prom act: 3%; SMN2 splice up: 16%; Rab9 promoter act: 23%; KinaseGlo FLuc: -3%

What do the screens show for `CCCc1ccc2oc(C(=O)N3CCC(COC)C3)c(C)c2c1` (centres undefined)?
FLuc modulator: 12µM*; NPC1 prom act: 2.8µM*; Rab9 promoter act: 2.8µM*

How did O=C(Nc1ccc(-c2cn3ccccc3n2)cc1)c1ccco1 do in these assays?
FLuc modulator: 2.4µM*; NPC1 prom act: 2.8µM*; SMN2 splice up: 11µM*; Rab9 promoter act: 3.2µM*; KinaseGlo FLuc: 10µM*

What do the screens show for `COc1ccc2c(c1)O[C@@H](c1ccc3c(c1)OCO3)[C@H](OC(=O)NS(=O)(=O)c1ccc(C)cc1)C2=O`?
SMN2 splice up: 12%; KinaseGlo FLuc: 0%

What do the screens show for `Nc1ncnc(Nc2ccc(F)cc2)n1`?
FLuc modulator: -6%; NPC1 prom act: -5%; SMN2 splice up: 19%; Rab9 promoter act: 1%; KinaseGlo FLuc: 0%

Results for CCOC(=O)c1c(C)[nH]c(C)c1S(=O)(=O)N1CCC(C(=O)N2CCN(c3ccccc3)CC2)CC1 ?
FLuc modulator: 4%

Results for Cc1oc(-c2cc(F)ccc2F)nc1CN1CCN(c2ncnc3ccccc23)CC1 ?
FLuc modulator: 27µM*; NPC1 prom act: 6%; Rab9 promoter act: 0%; KinaseGlo FLuc: -2%

Results for Cn1c2c(c(=O)[nH]c1=O)C(c1ccc(O)cc1)C1=C(N2)c2ccccc2C1=O (centres undefined) ?
FLuc modulator: 17µM*; NPC1 prom act: -11%; SMN2 splice up: -18%; Rab9 promoter act: -4%; KinaseGlo FLuc: -22%

What do the screens show for `COc1ccc(C(=O)Nc2nc3ccccc3s2)cc1OC`?
FLuc modulator: -3%; NPC1 prom act: 1%; Rab9 promoter act: -2%; KinaseGlo FLuc: -1%

Results for O=C(CNC(=S)NC(=O)c1ccccc1)c1ccccc1 ?
FLuc modulator: 17µM*; NPC1 prom act: 15%; SMN2 splice up: inconclusive; Rab9 promoter act: 6%; KinaseGlo FLuc: -2%

How did O=c1cc(-c2cccc(O)c2O)oc2ccccc12 do in these assays?
KinaseGlo FLuc: 0%

What do the screens show for `Cn1c(SCC(=O)Nc2nnc(-c3ccccc3)o2)nnc1C1CC1`?
FLuc modulator: 13µM*; NPC1 prom act: 1%; Rab9 promoter act: 0%

How did COC(=O)c1sccc1S(=O)(=O)N(CC(=O)NCc1ccc(F)cc1)c1ccc(C)c(C)c1 do in these assays?
FLuc modulator: -2%

What do the screens show for `CN(C)CCCN(C(=O)c1cccs1)c1nc2ccc(F)cc2s1`?
FLuc modulator: -2%

Results for Cc1ccnc(NC(=O)c2ccc(C(=O)c3ccccc3)cc2)c1 ?
FLuc modulator: 0.95µM*; NPC1 prom act: 3.5µM*; Rab9 promoter act: 2µM*

What do the screens show for `O=C(CSc1nnc(-c2ccc3c(c2)OCCO3)o1)N1CCCC1`?
FLuc modulator: 6.7µM*; NPC1 prom act: inconclusive; SMN2 splice up: inconclusive; Rab9 promoter act: 2.5µM*; KinaseGlo FLuc: -8%

How did CC1CCc2sc(NC(=S)NC(=O)c3ccccc3)c(C#N)c2C1 (centres undefined) do in these assays?
FLuc modulator: 12µM*; NPC1 prom act: inconclusive; SMN2 splice up: inconclusive; Rab9 promoter act: inconclusive; KinaseGlo FLuc: 0%

What do the screens show for `COc1ccc(-c2[nH]c(-c3ccc(C)cc3)nc2SCC(=O)NCC2CCCO2)cc1` (centres undefined)?
FLuc modulator: -9%; SMN2 splice up: -19%

Assay outcomes: PubChem BioAssay, National Center for Advancing Translational Sciences (NCATS)
